# This is part of a sample that, as a whole, favours compounds with a hit. Of some 83,000 tested, about 20% had one in any assay.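 Each cell line was grown in a 96-well plate and treated with one concentration of compound for 48 hours. Values below 10 were considered active.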 A number with no mark means an inactive call. Activity calls are given as the source filed them.
# Legend:
# Experiment in all cases: NCI-60 one-dose screen, 48 h (100 = growth as untreated, 0 = no growth, -100 = all killed)
# [1] = tested on: RPMI-8226 leukemia; conditions: 10 µM unless noted
# [2] = tested on: OVCAR-8 ovarian; conditions: 10 µM unless noted
# [3] = tested on: OVCAR-5 ovarian; conditions: 10 µM unless noted
# [4] = tested on: OVCAR-4 ovarian; conditions: 10 µM unless noted
# [5] = tested on: SK-OV-3 ovarian; conditions: 10 µM unless noted
# [6] = tested on: IGROV1 ovarian; conditions: 10 µM unless noted
# [7] = tested on: OVCAR-3 ovarian; conditions: 10 µM unless noted
# [8] = tested on: HS 578T breast; conditions: 10 µM unless noted
# [9] = tested on: NCI/ADR-RES ovarian; conditions: 10 µM unless noted
# [10] = tested on: T-47D breast; conditions: 10 µM unless noted
# [11] = tested on: BT-549 breast; conditions: 10 µM unless noted
# [12] = tested on: MDA-MB-435 melanoma; conditions: 10 µM unless noted
# [13] = tested on: SW-620 colon; conditions: 10 µM unless noted
# [14] = tested on: HCT-116 colon; conditions: 10 µM unless noted
# [15] = tested on: HCC-2998 colon; conditions: 10 µM unless noted
# [16] = tested on: KM12 colon; conditions: 10 µM unless noted
# [17] = tested on: MCF7 breast; conditions: 10 µM
SMILES,growth [1],growth [2],growth [3],growth [4],growth [5],growth [6],growth [7],growth [8],growth [9],growth [10],growth [11] [%],growth [12],growth [13],growth [14],growth [15],growth [16],growth [17]
COc1ccc(C2C3=C(COC3=O)N(CCO)c3cc4c(cc32)CCC4)cc1OC (stereo unspecified),33.4%,26.7%,57.3%,28.3%,24.8%,24.2%,-18.6% (active),21.1%,31.3%,22.6%,29.2,-45.6% (active),14.7%,14.3%,-0.413% (active),-8.65% (active),–
O=C(Nc1ccc(Br)cc1F)c1cc(Cl)ccc1O,-24.5% (active),9.87% (active),-9.6% (active),10.2%,-7.14% (active),14.1%,2.24% (active),7.7% (active),5.2% (active),-12.9% (active),–,-13.9% (active),11.7%,-30.5% (active),9.31% (active),–,0.423% (active)
CSc1nc2c(c(=O)[nH]1)N=C1c3ccccc3C(=O)C1C(c1ccccc1)N2 (stereo unspecified),36.2%,61.3%,82.5%,72.6%,64.3%,17.4%,-12% (active),48.2%,38.3%,43.9%,40,–,29.8%,21.8%,53.1%,28.1%,17.3%
O=C(CCc1nnc2sc(-c3ccc(Cl)cc3Cl)nn12)c1nc2ncccc2[nH]1,-2.08% (active),0.0907% (active),-49.3% (active),-37.7% (active),36.1%,-14.8% (active),-68.7% (active),0.818% (active),-3.89% (active),-26.3% (active),–,-31.2% (active),-30.4% (active),-73.6% (active),-71.6% (active),-52.2% (active),6.03% (active)
O=c1oc2ccc(F)cc2c(=O)n1-c1ccc(F)cc1F,5.47% (active),23.3%,64.8%,11.9%,-4.73% (active),30.1%,4.14% (active),12.8%,18.9%,-11.9% (active),–,11.7%,31.7%,24.4%,22.8%,12.6%,24.8%
O=C1c2ccccc2C(=O)c2c1ccc1[nH]c(CCl)nc21,-40.3% (active),20.1%,70.4%,-20.4% (active),37.6%,15.2%,-35.9% (active),18.2%,34.5%,-21.5% (active),–,28.6%,-23.7% (active),-6.49% (active),65.5%,22.9%,6.47% (active)
O=c1oc2ccc(F)cc2c(=O)n1-c1ccc(Cl)cc1F,-23.1% (active),9.27% (active),17.6%,13.3%,-11.5% (active),18.9%,8.61% (active),-0.15% (active),2.98% (active),-19% (active),–,1.54% (active),11.3%,3.98% (active),9.7% (active),2.07% (active),2.65% (active)
COc1nc2c(c(=O)n1C)N=C1c3ccccc3C(=O)C1C(c1ccccc1)N2 (stereo unspecified),92%,100%,97.1%,92.8%,91.4%,110%,74.9%,105%,73.3%,85.2%,81.1,–,88.4%,89.9%,106%,79.3%,88.2%
O=C(c1ccccc1)N(CCc1ccc(Cl)cc1)C(=S)N(C(=O)c1ccccc1)c1ccccc1,-27% (active),106%,106%,96.6%,120%,116%,104%,108%,109%,61.7%,–,96.8%,80.3%,69.6%,105%,56.5%,35.7%
Nc1ccc(-n2c(=O)oc3ccc(Cl)cc3c2=O)c(Cl)c1,-27.3% (active),-1.7% (active),25.6%,18.2%,5.68% (active),11.7%,5.11% (active),-4.07% (active),-1.91% (active),-8.23% (active),–,-5.78% (active),5.14% (active),-4.7% (active),10.2%,-33.7% (active),4.1% (active)
Cc1nc2ccccc2c(/C=C/c2ccccc2)c1C(=O)/C=C/c1ccc(Cl)cc1,-36.5% (active),20.9%,14.2%,26.5%,84.3%,14.9%,-40.5% (active),27.9%,9.61% (active),13.4%,–,-9.81% (active),3.99% (active),-5.14% (active),12.4%,21.4%,14.2%
COc1ccc(-n2c(C(O)c3ccccc3)n[nH]c2=S)cc1 (stereo unspecified),93.3%,103%,93.4%,102%,101%,99.1%,95.8%,111%,103%,97.7%,110,–,105%,96.3%,106%,101%,93.7%
CC(=O)SC1CC(=O)C=C2CCC3C4CCC(=O)OC4(C)CCC3C21C (stereo unspecified),103%,98.9%,99.7%,122%,113%,147%,106%,114%,110%,122%,92.4,–,103%,102%,99.3%,104%,97%
O=S1(=O)N(Cc2ccccc2)[C@@H](Cc2ccccc2)C2O[C@H]2[C@H](Cc2ccccc2)N1Cc1ccccc1 (stereo partly specified),27.9%,52.4%,93.5%,6.6% (active),47%,60.6%,62.8%,98.9%,40%,32.5%,63.1,60.1%,50.6%,17%,61.4%,40.2%,–
CCOc1ccc2nc(C)cc(Nc3ccc(Br)cc3)c2c1,82.6%,97.9%,97.7%,82.2%,101%,–,107%,117%,95.4%,97.1%,108,110%,94.8%,80.4%,117%,108%,76.6%
COc1ccc(C2NCCc3c2[nH]c2ccccc32)cc1CN1CCN(c2ccc(F)cc2)CC1 (stereo unspecified),-10% (active),24.6%,64.8%,65.3%,88.8%,–,66.8%,92.2%,54.7%,54.6%,69.7,38.2%,29.6%,41.6%,17.9%,40.4%,33.9%
COC(=O)/C(=C\c1c(C)[nH]c2ccccc12)S(=O)(=O)c1ccccc1,-45.8% (active),4.29% (active),33.6%,53%,22.6%,–,-19.8% (active),-29.7% (active),4.6% (active),17.8%,29.8,13.9%,30.4%,29.5%,5.21% (active),-13.2% (active),6.71% (active)
O=C(Cc1ccccc1)NC(c1ccc(Cl)cc1)c1c(O)ccc2ccccc12 (stereo unspecified),-20.8% (active),5.43% (active),45.7%,21.7%,36.1%,–,-22.9% (active),54.1%,9.15% (active),10.8%,50,6.36% (active),17.5%,–,24.8%,15.1%,8.18% (active)
S=C1NC2(c3ccccc3)CCC(=S)N2c2ccccc21 (stereo unspecified),103%,100%,103%,105%,–,106%,119%,101%,109%,106%,107,101%,108%,103%,127%,–,108%
